Measured values as given in ChEMBL document CHEMBL4888484, “Replenishing the malaria drug discovery pipeline: Screening and hit evaluation of the MMV Hit Generation Library 1 (HGL1) against asexual blood stage Plasmodium falciparum ,using a nano luciferase reporter read-out” (2022).
Out of some 4,800 compounds screened, about 410 (8.5%) showed an effect of 50% or more. The list comes from a sample in which strong results are over-represented; it also holds similar structures and randomly drawn compounds.

Each molecule was assayed on Plasmodium falciparum (assay: Confirmatory screen in NF54 pLDH assay, in single point, at 2uM, 72h). Details: timepoint 72 hour.
Type: functional, Erythrocyte

Structure (SMILES) | % Inhibition [%]
Cc1ccc(S(=O)(=O)c2c(NS(=O)(=O)c3ccccc3)n(CCc3ccccc3)c3nc4ccccc4nc23)cc1 | 102
O=C(CN1CCN(Cc2ccccc2F)C1=O)NC1CCCCCCC1 | -2
Cc1c([C@@H](NCc2ncccc2O)C(C)C)oc2ccccc12 | 94
COc1c[nH]c(C(=O)NC2CCN(Cc3ccccc3)CC2)cc1=O | 1
O=C(CCNC(=O)C1CC1c1c(F)cccc1Cl)NC1CCS(=O)(=O)C1 (stereo not given) | -19
O=S(=O)(C1CC1)N1CC[C@H](CO)C1 | 0
O=C(NCC(F)(F)F)Nc1ccc(CO)cc1 | 3
NC1(c2noc([C@@H]3CCCO3)n2)CCCCCC1 | 13
Clc1cccc(-c2c[nH]c([C@@H]3COCCN3C3CCOCC3)n2)c1 | -16
COc1ccc(C2C(C(=O)O)c3ccccc3C(=O)N2C2CCCCC2)cc1 (stereo not given) | -13
O=C(N[C@@H](CN1CCCC1)c1ccccc1)N1CCC(c2ccn[nH]2)CC1 | 43
COc1cc(Br)cc(C#N)c1O | 9
O=C(Cn1cccn1)Nc1cccc(S(=O)(=O)N2CCCC2)c1 | -8
COc1ccc(CCNCC(=O)Nc2c3c(nc4ccccc24)N(C)CC3)cc1OC | 6
Cc1ccc(NC(=O)c2c(Cl)cccc2Cl)c2c1CC(C)(C)O2 | -21
N[C@H]1C[C@H](c2cc(NCCCc3cccnc3)nc(C3CC3)n2)C1 | 77
COC(=O)C1=C(C(=O)OC)SC(=C2C(=S)C(C)(C)N(C(=O)COc3ccc4ccccc4c3)c3ccccc32)S1 | 7
CCc1sc(N(C(=O)CCc2ccccc2)c2ccc(C)cc2C)nc1-c1ccc(OC)cc1 | 9
COc1ccc(C2CC(c3ccccc3)N(C(C)=O)c3ncnn32)cc1 (stereo not given) | -7
Cc1nccc(O[C@H]2CCCN(C(=O)CN3CCN(c4ccccc4)C3=O)C2)n1 | 9
Cc1ccc(Oc2cc(C#N)c(C#N)cc2N2CCOCC2)cc1C | -9
O=C(N[C@@H](N1CCOCC1)C(Cl)(Cl)Cl)c1ccccc1Cl | 8
CN(C(=O)Cn1c(=O)n(-c2cc(F)cc(F)c2)c(=O)c2sccc21)c1ccccc1 | 9
Cc1cc(CN(C)Cc2nccn2C)ccc1N1CCCCC1 | 1
Cc1nn(C)c(NC(=O)c2ccc(C(C)(C)C)cc2)c1C1=CCCCC1 | -5
O=C1c2ccccc2N[C@]2(C(=O)Nc3ccccc32)N1c1ccc2c(c1)OCO2 | -25
COc1cc2c(cc1OC)CN(C(=O)c1cccc(N3C(=O)C(C)(C)CS3(=O)=O)c1)CC2 | 3

Structure (SMILES) | % Inhibition [%]
c1ccc2[nH]c(Nc3nc4ccccc4s3)nc2c1 | 14
CC(C)[C@@H]1CC[C@H](C)C[C@H]1OC(=O)Cn1cc(-c2ccc(Cl)cc2)[n+]2c1CCC2 | 75
Nc1nc2c(s1)CN(CCc1ccccc1)CC2 | 41
CCN(C[C@H](C)C#N)C(=O)C(=O)Nc1ccc(F)cc1Cl | 13
CCc1ccc(NC(=O)Cc2c(C)nc3nc(-c4ccccc4C)nn3c2C)cc1 | 3
Cc1cnc(CC[C@H]2CCCN2C(=O)CCCc2ccccc2)n1C | 10
CCOc1c(CNC(C)(C)CC(C)(C)C)cccc1OC | 5
Cc1ccc(NS(=O)(=O)c2ccc(NC(=O)CN(c3cc(Cl)ccc3C)S(C)(=O)=O)cc2)cc1C | -13
Cc1ccc(C)c(NC(=O)CC(=O)O)c1 | -8
C[C@H](C(=O)Nc1ccc(F)cc1Cn1ccsc1=O)C1CC1 | -14
O=C1[C@H](c2cccnc2)N(CCCc2ccccc2)C(=O)CN1c1ccccc1 | -15
N=C(N)NCc1ccc(COCc2ccccc2)cc1 | 17
Cc1nnc(-c2ccc3ccn(CC(=O)Nc4ccc(F)c(Cl)c4)c3c2)o1 | 96
CCOc1nc(C)nc2cc(-c3ccccc3)n(Cc3ccccc3)c12 | 13
Cc1cc(NC(=O)c2ccc(COc3ccc4ccccc4c3)o2)nn1C | 13
CN1CCN(c2nc(-c3cccc(C(F)(F)F)c3)nc3c2cnn3Cc2ccccc2)CC1 | -3
CCC(C(=O)Nc1cc(C)on1)(C(F)(F)F)C(F)(F)F | 9
COc1cccc(-c2nc3n(c2C(=O)Nc2ccccc2C#N)CCS3(=O)=O)c1 | 9
CC(C)C[C@@H]1N[C@H](C(=O)NCCN(C)C)Cc2c[nH]c3cccc1c23 | -19
Brc1cc(Br)c2nc(-c3ccc(C4CCCCC4)cc3)ccc2c1 | 12
CCn1nccc1CNc1ccc(F)cc1F | 2
COC(=O)[C@H](C)N(C(=O)CO)c1c(C)cccc1C | 10
CC(C)N(CC(=O)Nc1nccs1)Cc1ccccn1 | 59
O=C(c1cccc(COc2ccc(Br)cc2)c1)N1CCN(Cc2ccccc2)CC1 | -14
CNc1nc(C)cc(C(=O)Nc2ccc(Cl)cc2NC(C)=O)n1 | 5
CCN(C(=O)[C@H]1CCN(C)[C@@H](C)C1)C1CCCC1 | 11
CN(C)CCCNc1nc(N2CCCC2)c2c(c1C#N)CCN(C)C2 | 14

Structure (SMILES) | % Inhibition [%]
COc1cc(N2CCn3c(nc4ccccc43)C2)ccc1NC(=O)c1ccc(C)cc1 | -23
Cc1cnc(NC(=O)c2ccc3ncoc3c2)c(Br)c1 | 15
CCn1c(=O)c(N2CCC[C@H](C(=O)NCc3cccc(C)c3)C2)nc2ccccc21 | 14
COc1ccc([C@H](NC(=O)CCc2ccccc2)c2c(O)ccc3ccccc23)cc1 | -6
CCN1CCN(C(=O)c2ccccc2N2CCC(NC(=O)c3cccc(Br)c3)CC2)CC1 | 40
Cc1ccc(CN(C)C2CCCCC2)o1 | -12
O=C(Cn1nc(C2CC2)nc1C1CC1)N1CCOCC1 | 11
Cc1nscc1C(=O)Nc1cccc(OCCN2CCCC2)c1 | -15
COc1cc(NC(=O)c2cc(-c3cccc4ccccc34)[nH]n2)cc(OC)c1OC | 10
C[C@H](NC(=O)CC1(C)CCCCC1)c1cnn(C)c1 | -5
CC(=O)C1(C(C)=O)[C@H](c2ccc(F)cc2)C1(C#N)C#N | -24
CCN(CC(=O)Nc1ccc2c(c1)OCCO2)C(=O)CCc1c(C)noc1Cl | 5
COc1ccccc1N1CCN(Cc2nc3ccccc3c(=O)n2-c2ccc(F)cc2)CC1 | 12
CCC(C(=O)Nc1ccc2c(c1)CN(CCc1ccc(OC)c(OC)c1)C(=O)C(C)O2)c1ccccc1 (stereo not given) | 100
Cc1nc(N2CCC(c3nc(-c4ccccc4)no3)CC2)c2c(C)noc2n1 | 9
Cc1nn(C(C)(C)C)c2nc(C3CC3)cc(C(=O)N(C)c3ccccc3)c12 | 87
Cc1nn(CCOc2ccccc2)c(=O)n1-c1ccc(C(C)C)cc1 | 14
O=C(NC1CCCC1)N1CCN(S(=O)(=O)c2cccc(F)c2)CC1 | 2
Nc1ccnc(OCc2ccccc2)n1 | -16
Cc1ccc(S(=O)(=O)CC(=O)NC(C)(C)C)cc1 | 5
O=S1(=O)CCC(NCCC2CCCO2)c2cc(F)c(F)cc21 (stereo not given) | -1
Cc1ccccc1N1C(O)=Nc2ccccc2S1(=O)=O | -19
COc1ccc(OC)c(NC(=O)CN2CCc3[nH]c4ccc(F)cc4c(=O)c3C2)c1 | 83
CC(C#N)CNCCC(C)c1ccccc1 (stereo not given) | 8
CCN(CC)CC(O)COc1c(Br)cc(C(C)(C)c2cc(Br)c(OCC(O)CN(CC)CC)c(Br)c2)cc1Br (stereo not given) | 99
COc1cc(C(=O)Nc2nnc(-c3ccc(C)s3)[nH]2)on1 | 9
O=S(=O)(Cc1ccccc1)N1CCC2(CCCCC2)C1 | 6

Structure (SMILES) | % Inhibition [%]
COc1ccc(CCN[C@@H]2c3ccccc3C(=O)N2C2CCCCC2)cc1OC | 10
COc1ccnc(NCc2ccc(N3CCOCC3)cc2)n1 | 10
CCCC1(CNC(=O)Nc2nc(CS(C)(=O)=O)no2)CC1 | 6
CCc1ccc(CN2CCC[C@H](c3ncc[nH]3)C2)nc1 | 52
O=c1nc2n(nc1-c1ccccc1)C1(CCC1)Nc1ccccc1-2 | 60
CCOc1ccc(-c2cc(NC(=O)c3cc(-c4cccnc4)nc4ccccc34)on2)cc1OCC | 98
COc1ccc(-c2cc(C(=O)NC3CCN(C(C)C)CC3)c3ccccc3n2)cc1OC | -18
NC(=O)[C@H]1CCCN(c2ccnc(C(=O)NCc3ccccc3)c2)C1 | 4
CC(=O)c1ccc(C(C)(C)C)cc1NC(=O)C(C)C | 8
Cc1[nH]n(-c2nc(C(F)(F)F)cc(=O)[nH]2)c(=O)c1CCO | -9
O=C(NCc1ccco1)c1nc(-c2ccncc2)cs1 | 10
COc1ccccc1CN1COc2cc3c(cc2C1)OCO3 | 52
COc1ccc(C2=NC3=S(N2c2ccccc2)N(C(C)=O)C(C(Cl)(Cl)Cl)N3c2ccccc2)cc1 (stereo not given) | 13
COc1cccc(CCc2ccccc2OC[C@H](CN(C)C)OC(=O)CCC(=O)O)c1 | -5
Cc1ccccc1CNC(=O)[C@H]1CCCN(c2nc3ccccc3[nH]c2=O)C1 | 13
COc1cccc(-c2cc(C(=O)Nc3ccc(F)c(Cl)c3)c3c(C)nn(C)c3n2)c1 | 4
CC[n+]1c(/C=C/N(C)c2ccccc2)oc2ccc(-c3ccccc3)cc21 | 91
NCc1cccc(C(=O)N2CCc3cc4ccc3[C@@H]2c2cccc(c2)OCCCNC(=O)c2cc(ccc2O)O4)c1 | 98
O=C(NC1CCCCCC1)c1cn(CC2(O)CCN(Cc3ccccc3)CC2)nn1 | 15
O=C(NC(C1CC1)C1CC1)c1ccsc1 | -23
FC(F)(F)c1cnc(N2CCOC3(CCOCC3)CC2)s1 | 9
CCc1ccc(-n2c(=O)[nH]c3nc(N4CCN(c5ccccc5F)CC4)ncc3c2=O)cc1 | -25
Cc1nn(CC2(O)CCCCC2)c(=O)c(C#N)c1C | -10
Cc1c(C)c2ccc(NC(=O)c3cc4ccccc4o3)cc2[nH]c1=O | 78
